Reference: the supplement of paper PMC10849652
Targets with a hit are over-represented here; the source holds about 8,800 in all. About 0.5% of all pairs of compound and target were hits.

Tests used:
Test in all cases: log2 fold change, soluble protein after heating vs DMSO (PISA); higher = thermal stabilisation; K562 lysate, 10 uM; active = over 0.2 and 3.5 SD of the protein, either way, in both replicates (recomputed)
[1] = compound: C1=CC=C(C=C1)[C@H](COC2=CC3=C(C=C2)NC(=O)N3)NC(=O)C4=CC=CN(C4=O)CC5=CC(=C(C=C5)F)F
Method in brief: (§1)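 Quantification was by TMTpro 16plex LC-MS/MS with equalised channel sums, applied to the supernatant after 21,000xg for 90 min. Samples were crude K562 extract at 1 mg/mL protein in PBS pH 7.4 with 1 mM MgCl2, treated with 10 μM compound for 30 min, heated for 3 min across 48°C-58°C, pooled and brought to 0.5% NP-40 at 4°C. Values are log-two fold changes in thermal stability relative to solvent controls, from duplicates.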

[2] = compound: CC1=C(SC2=C1C(=N[C@H](C3=NN=C(N32)C)CC(=O)N)C4=CC=C(C=C4)Cl)C
Method in brief: as §1

[3] = compound: CC1=C2C(=CC=C1)N=C(N(C2=O)C3=CC=CC=C3C)CN4C=NC5=C(N=CN=C54)N
Method in brief: as §1

[4] = compound: Cc1sc2c(c1C)C(c1ccc(Cl)cc1)=N[C@@H](CC(=O)OC(C)(C)C)c1nnc(C)n1-2
Method in brief: as §1

[5] = compound: c1ccc([C@@H]2C[C@H]2NC2CCNCC2)cc1
Method in brief: as §1

Measured: log2 fold change

FNBP1L (UniProt Q5T0N5)
Chain of UniProt Q5T0N5 (Q5T0N5 whole entry, looked up): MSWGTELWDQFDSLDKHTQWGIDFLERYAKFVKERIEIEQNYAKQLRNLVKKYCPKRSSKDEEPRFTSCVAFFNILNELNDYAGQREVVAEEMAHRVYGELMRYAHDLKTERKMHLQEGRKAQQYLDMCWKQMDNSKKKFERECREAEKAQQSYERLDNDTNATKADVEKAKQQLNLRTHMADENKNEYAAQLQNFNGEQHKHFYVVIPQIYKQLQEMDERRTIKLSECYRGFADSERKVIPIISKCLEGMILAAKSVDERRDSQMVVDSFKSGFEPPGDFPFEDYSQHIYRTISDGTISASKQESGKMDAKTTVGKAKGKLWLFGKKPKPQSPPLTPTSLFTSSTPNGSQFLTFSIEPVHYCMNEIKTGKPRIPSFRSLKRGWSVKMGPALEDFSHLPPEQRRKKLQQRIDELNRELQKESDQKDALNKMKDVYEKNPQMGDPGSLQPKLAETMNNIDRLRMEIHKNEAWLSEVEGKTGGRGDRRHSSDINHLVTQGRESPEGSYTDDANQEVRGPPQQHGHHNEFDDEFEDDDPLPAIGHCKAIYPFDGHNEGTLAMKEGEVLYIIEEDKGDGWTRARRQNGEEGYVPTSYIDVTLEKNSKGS
inactive: [1] -0.082 | [2] -0.009 | [3] 0.012 | [4] -0.032 | [5] 0.029

GCA (UniProt P28676)
inactive: [5] -0.095

FAT2 (UniProt Q9NYQ8)
inactive: [1] -0.009 | [2] 0.092 | [3] 0.104 | [5] -0.161

GART (UniProt C9JZG2)
inactive: [1] -0.131 | [2] 0.086 | [5] -0.366

EXOC3 (UniProt O60645)
inactive: [1] -0.026 | [2] -0.019 | [3] 0.053 | [4] -0.017 | [5] 0.08

FPGT (UniProt O14772)
Chain of UniProt O14772 (O14772 whole entry, looked up): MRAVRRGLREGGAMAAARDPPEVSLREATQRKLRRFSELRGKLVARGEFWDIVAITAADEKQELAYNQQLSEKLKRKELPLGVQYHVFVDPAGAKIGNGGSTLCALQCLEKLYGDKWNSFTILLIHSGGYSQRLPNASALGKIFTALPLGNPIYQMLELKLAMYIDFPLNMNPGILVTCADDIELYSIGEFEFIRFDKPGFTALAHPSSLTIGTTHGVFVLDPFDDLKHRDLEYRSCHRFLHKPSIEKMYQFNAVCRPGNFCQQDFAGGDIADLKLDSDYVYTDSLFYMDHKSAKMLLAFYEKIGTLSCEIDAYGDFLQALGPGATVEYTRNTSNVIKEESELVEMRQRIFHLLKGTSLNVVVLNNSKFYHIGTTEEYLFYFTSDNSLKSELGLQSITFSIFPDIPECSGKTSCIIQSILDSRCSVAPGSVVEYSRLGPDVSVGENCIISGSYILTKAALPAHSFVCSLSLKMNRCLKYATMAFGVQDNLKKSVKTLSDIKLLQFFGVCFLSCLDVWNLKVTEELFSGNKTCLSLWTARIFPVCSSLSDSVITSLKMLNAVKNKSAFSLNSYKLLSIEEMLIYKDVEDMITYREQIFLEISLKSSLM
inactive: [1] 0.007 | [2] -0.003 | [3] 0.07 | [4] -0.006 | [5] 0.104

EHHADH (UniProt Q08426)
Chain of UniProt Q08426 (Q08426 whole entry, looked up): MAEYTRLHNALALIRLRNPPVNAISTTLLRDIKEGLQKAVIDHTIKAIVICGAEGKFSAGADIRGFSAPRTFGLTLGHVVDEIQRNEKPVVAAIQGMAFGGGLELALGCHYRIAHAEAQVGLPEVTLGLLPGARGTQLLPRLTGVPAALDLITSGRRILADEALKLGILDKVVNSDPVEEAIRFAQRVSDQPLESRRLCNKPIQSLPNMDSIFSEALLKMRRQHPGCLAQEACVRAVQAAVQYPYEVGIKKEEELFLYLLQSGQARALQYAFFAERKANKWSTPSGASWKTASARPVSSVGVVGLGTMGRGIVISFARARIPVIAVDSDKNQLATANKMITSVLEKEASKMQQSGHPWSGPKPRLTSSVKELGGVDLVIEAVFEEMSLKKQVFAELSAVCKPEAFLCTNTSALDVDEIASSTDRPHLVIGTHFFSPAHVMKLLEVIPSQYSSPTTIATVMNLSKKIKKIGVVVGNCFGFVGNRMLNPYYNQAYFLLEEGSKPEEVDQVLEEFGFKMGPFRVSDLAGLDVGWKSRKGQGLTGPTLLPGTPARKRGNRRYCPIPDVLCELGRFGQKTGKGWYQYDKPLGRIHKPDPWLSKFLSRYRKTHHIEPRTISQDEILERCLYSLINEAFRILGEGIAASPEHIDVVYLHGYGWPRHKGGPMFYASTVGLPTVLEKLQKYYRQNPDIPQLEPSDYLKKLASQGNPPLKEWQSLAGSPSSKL
inactive: [1] 0.035 | [2] -0.143 | [4] -0.086 | [5] 0.031

FAM98A (UniProt Q8NCA5)
Chain of UniProt Q8NCA5 (Q8NCA5 whole entry, looked up): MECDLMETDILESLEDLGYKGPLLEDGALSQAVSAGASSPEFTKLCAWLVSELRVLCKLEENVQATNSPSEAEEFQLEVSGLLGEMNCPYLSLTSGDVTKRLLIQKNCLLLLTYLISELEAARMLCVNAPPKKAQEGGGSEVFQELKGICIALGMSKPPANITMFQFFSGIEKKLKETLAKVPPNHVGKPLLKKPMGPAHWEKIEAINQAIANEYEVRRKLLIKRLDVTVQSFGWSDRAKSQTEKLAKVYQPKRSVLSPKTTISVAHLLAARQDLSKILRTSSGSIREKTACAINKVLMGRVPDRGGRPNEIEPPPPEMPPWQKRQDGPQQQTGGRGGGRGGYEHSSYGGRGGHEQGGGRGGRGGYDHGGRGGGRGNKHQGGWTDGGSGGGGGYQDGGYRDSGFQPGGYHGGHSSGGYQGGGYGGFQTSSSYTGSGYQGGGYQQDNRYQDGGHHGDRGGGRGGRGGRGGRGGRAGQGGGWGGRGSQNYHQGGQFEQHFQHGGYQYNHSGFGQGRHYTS
inactive: [1] 0.017 | [2] 0.002 | [3] -0.048 | [4] 0.016 | [5] 0.02

FTSJ1 isoform 2 (UniProt Q9UET6)
inactive: [3] -0.089 | [5] -0.234

FMNL2 isoform 3 (UniProt Q96PY5)
inactive: [4] 0.089

GCN1 (UniProt Q92616)
Chain of UniProt Q92616 (Q92616 whole entry, looked up): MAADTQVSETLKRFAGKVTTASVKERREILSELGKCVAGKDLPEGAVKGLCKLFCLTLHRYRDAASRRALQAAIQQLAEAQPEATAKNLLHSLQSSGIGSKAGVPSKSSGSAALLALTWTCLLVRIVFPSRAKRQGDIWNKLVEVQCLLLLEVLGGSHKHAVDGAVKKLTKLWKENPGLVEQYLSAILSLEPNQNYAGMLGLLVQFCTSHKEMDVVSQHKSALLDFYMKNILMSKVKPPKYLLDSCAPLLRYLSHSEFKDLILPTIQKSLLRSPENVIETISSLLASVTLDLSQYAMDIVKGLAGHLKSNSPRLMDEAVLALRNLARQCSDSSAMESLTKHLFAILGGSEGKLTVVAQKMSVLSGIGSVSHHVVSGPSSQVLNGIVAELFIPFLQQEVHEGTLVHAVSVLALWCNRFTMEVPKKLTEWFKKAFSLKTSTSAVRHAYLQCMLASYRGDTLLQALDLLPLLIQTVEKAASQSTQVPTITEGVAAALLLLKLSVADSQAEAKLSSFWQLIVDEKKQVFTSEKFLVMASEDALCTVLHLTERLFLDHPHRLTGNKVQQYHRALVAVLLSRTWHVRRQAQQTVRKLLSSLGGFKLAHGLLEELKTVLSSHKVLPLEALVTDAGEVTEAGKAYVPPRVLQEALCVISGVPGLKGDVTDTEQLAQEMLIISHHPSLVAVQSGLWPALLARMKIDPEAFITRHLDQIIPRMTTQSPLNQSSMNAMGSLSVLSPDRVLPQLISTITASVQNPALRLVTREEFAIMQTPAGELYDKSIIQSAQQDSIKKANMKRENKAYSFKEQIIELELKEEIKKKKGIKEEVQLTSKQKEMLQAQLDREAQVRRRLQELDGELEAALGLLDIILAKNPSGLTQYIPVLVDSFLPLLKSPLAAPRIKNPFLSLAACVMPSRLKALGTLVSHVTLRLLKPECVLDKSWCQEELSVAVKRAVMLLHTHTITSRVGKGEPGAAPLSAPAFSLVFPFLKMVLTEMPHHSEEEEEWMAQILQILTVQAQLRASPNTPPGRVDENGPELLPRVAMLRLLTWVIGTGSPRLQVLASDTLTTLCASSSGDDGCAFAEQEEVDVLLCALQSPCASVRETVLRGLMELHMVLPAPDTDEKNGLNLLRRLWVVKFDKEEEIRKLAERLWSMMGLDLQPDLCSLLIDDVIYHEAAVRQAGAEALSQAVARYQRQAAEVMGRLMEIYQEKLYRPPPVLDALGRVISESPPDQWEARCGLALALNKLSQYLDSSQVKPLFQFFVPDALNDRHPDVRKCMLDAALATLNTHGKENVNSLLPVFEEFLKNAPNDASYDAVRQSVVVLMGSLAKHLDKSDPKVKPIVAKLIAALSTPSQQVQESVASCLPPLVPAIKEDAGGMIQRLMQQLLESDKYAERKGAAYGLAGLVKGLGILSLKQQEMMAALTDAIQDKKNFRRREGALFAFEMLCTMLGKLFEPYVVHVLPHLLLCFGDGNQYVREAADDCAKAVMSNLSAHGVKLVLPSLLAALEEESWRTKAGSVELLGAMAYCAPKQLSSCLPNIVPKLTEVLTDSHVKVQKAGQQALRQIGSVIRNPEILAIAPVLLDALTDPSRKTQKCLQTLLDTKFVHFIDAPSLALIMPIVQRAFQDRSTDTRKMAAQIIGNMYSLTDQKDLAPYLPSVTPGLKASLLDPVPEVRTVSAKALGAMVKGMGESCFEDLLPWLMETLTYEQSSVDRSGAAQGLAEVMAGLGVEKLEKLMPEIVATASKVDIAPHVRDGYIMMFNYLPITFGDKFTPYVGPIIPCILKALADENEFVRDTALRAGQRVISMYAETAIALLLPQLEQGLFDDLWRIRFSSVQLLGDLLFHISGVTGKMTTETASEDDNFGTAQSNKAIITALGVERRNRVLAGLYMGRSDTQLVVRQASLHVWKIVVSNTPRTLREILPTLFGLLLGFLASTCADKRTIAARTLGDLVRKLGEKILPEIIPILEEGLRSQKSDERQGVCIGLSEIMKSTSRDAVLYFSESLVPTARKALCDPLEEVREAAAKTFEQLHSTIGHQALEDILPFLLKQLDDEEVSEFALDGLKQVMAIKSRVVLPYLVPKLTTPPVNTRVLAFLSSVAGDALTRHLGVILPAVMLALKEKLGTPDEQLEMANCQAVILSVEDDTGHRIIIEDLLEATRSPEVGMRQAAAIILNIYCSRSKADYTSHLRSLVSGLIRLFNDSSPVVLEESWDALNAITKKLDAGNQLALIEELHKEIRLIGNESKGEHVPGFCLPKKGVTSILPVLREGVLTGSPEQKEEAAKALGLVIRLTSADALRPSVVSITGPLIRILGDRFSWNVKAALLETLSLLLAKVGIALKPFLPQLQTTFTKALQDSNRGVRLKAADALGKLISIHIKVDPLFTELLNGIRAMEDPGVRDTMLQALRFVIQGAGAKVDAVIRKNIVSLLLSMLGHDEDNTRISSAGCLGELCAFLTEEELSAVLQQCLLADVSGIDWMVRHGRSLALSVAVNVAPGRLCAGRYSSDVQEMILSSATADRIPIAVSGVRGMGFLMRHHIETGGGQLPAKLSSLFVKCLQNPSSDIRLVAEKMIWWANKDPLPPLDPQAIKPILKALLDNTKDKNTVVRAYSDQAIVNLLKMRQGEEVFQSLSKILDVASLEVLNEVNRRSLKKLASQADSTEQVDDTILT
inactive: [1] -0.046 | [2] 0.003 | [3] 0.019 | [4] 0.035 | [5] 0.063
